Measured values taken from PubChem BioAssay (NCI).
Several values for one entry are separate records, joined by “and”; a condition that tells them apart may be missing. Identical values can stand only once. This is part of a sample that, as a whole, favours compounds with a hit. Of some 79,000 tested, about 15% had one in any assay. The source holds several records for some structures; these can differ, active in one and inactive in another. Activity calls are given as the source filed them. No stated cut-off is given here; in the data, active means growth inhibition above about 70%; inactive means the rest.

Tests used:
[1] = NCI Yeast Anticancer Drug Screen. Data for the rad50 strain (AID 155);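 further: 0% = growth of vehicle-only cultures of the same strain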; conditions: S. cerevisiae rad50 strain growth inhibition, stronger effect = higher value
Method in brief: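 Cells are treated with compound, grown, and their growth is then scored against vehicle-only cultures of the same repair-deficient yeast strain.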

[2] = NCI Yeast Anticancer Drug Screen. Data for the mec2-1 strain (AID 157); conditions: S. cerevisiae mec2-1 strain, stronger effect = higher value
Method in brief: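 Strain: mec2-1 (DNA repair/cell cycle alteration). Compound exposure, then growth measured; inhibition expressed relative to vehicle.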

[3] = NCI Yeast Anticancer Drug Screen. Data for the sgs1 mgt1 strain (AID 161);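 further: 0% = growth of cultures given vehicle only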; conditions: S. cerevisiae sgs1 mgt1 strain, stronger effect = higher value
Method in brief: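 Read-out: growth inhibition vs vehicle controls. Cells: mutant yeast strain deficient in DNA damage repair.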

[4] = NCI Yeast Anticancer Drug Screen. Data for the cln2 rad14 strain (AID 165);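 further: 0% = growth equal to vehicle treated cultures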; conditions: S. cerevisiae cln2 rad14 strain, stronger effect = higher value
Method in brief: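 Compounds are applied to the cln2 rad14 yeast strain, and growth is then compared with that of vehicle-treated cultures to give inhibition.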

[5] = NCI Yeast Anticancer Drug Screen. Data for the bub3 strain (AID 167); conditions: S. cerevisiae bub3 mutant strain, stronger effect = higher value
Method in brief: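 Part of a panel of yeast mutants defective in DNA damage repair or cell cycle regulation. Each strain is grown with compound, and inhibition is calculated relative to solvent-treated cultures.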

[6] = NCI Yeast Anticancer Drug Screen. Data for the mlh1 rad18 strain (AID 175); conditions: S. cerevisiae mlh1 rad18 strain growth inhibition, stronger effect = higher value
Method in brief: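 Read-out is yeast growth inhibition, calculated against vehicle-only controls. The compound was applied to a strain engineered with DNA damage repair alterations.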

[7] = at 5.0 µM (retest, dose inferred, filed as 0.5)
[8] = at 50.0 µM (retest, dose inferred, filed as 5.0)

Measured: growth inhibition

Nc1nc(N)c(-c2ccc(Cl)c(Cl)c2)c(CCc2ccc(CNC(=O)c3cc(S(=O)(=O)F)ccc3Cl)cc2)n1
active: [2]; at 50.0 µM 96% | [5]; at 50.0 µM 74.7% | [6]; at 50.0 µM 94.5%
inactive: [1]; [7] -4% | [1]; [8] 49% | [1]; at 50.0 µM 50.5% | [2]; [7] -4% | [2]; [8] 54% | [3]; [7] -3% | [3]; [8] 50% | [3]; at 50.0 µM 66.8% | [4]; [7] -7% | [4]; [8] 47% | [4]; at 50.0 µM 12.5% | [5]; [7] -2% | [5]; [8] 45% | [6]; [7] -3% | [6]; [8] 53%

Cn1cnc(C(=N)[Se])c1N
inactive: [1]; [7] 63% | [2]; [7] 30% | [3]; [7] 27% | [3]; [8] 53% | [3]; at 50.0 µM 30.8% | [4]; [7] 2% | [4]; [8] 15% | [4]; at 50.0 µM -24.8% | [5]; [7] 51% | [6]; at 50.0 µM 67.7%
active: [1]; [8] 94% | [1]; at 50.0 µM 83.4% | [2]; [8] 91% | [2]; at 50.0 µM 71% | [5]; [8] 94% | [5]; at 50.0 µM 91.4% | [6]; [7] 78% | [6]; [8] 94%

Cl[C](Cl)(Cl)[Hg][c]1ccccc1
active: [1]; [7] 99% | [1]; [8] 99% | [1]; at 50.0 µM 88% | [2]; [7] 100% | [2]; [8] 99% | [2]; at 50.0 µM 93.8% | [3]; [7] 100% | [3]; [8] 99% | [3]; at 50.0 µM 92.7% | [4]; [7] 99% | [4]; [8] 99% | [4]; at 50.0 µM 91.7% | [5]; [7] 99% | [5]; [8] 99% | [5]; at 50.0 µM 91.8% | [6]; [7] 99% | [6]; [8] 99% | [6]; at 50.0 µM 91.5%

N#Cc1ccc(N=Cc2c([O-])ccc3ccccc23)cc1.[C-]#[O+].[C-]#[O+].[Ir]
active: [1]; at 50.0 µM 82.6% | [5]; at 50.0 µM 74.7% | [6]; at 50.0 µM 75.8%
inactive: [1]; [7] 8% | [1]; [8] 8% | [2]; [7] 1% | [2]; [8] 1% | [2]; at 50.0 µM 59.5% | [3]; [7] 2% | [3]; [8] 2% | [3]; at 50.0 µM 61.8% | [4]; [7] 0% | [4]; [8] 0% | [4]; at 50.0 µM 50.2% | [5]; [7] 1% | [5]; [8] 1% | [6]; [7] 13% | [6]; [8] 13%

CC(C)(C)OOC(=O)c1ccccc1
active: [1]; [8] 99% | [2]; [8] 99% | [3]; [8] 93% | [4]; [8] 99% | [5]; [8] 99% | [6]; [8] 99% | [6]; at 50.0 µM 75.3%
inactive: [1]; [7] 26% | [1]; at 50.0 µM 37.6% | [2]; [7] 11% | [2]; at 50.0 µM 18.4% | [3]; [7] 14% | [3]; at 50.0 µM 29% | [4]; [7] 14% | [4]; at 50.0 µM 0.5% | [5]; [7] 3% | [5]; at 50.0 µM 3.1% | [6]; [7] 26%

ClCCN(CCCl)CCN1c2ccccc2Sc2ccc3ccccc3c21
active: [1]; at 50.0 µM 80% | [3]; [8] 81% | [3]; at 50.0 µM 95.8% | [4]; at 50.0 µM 70.9% | [6]; [8] 78% | [6]; at 50.0 µM 83.5%
inactive: [1]; [7] 3% | [1]; [8] 31% | [2]; [7] 2% | [2]; [8] 53% | [2]; at 50.0 µM 40% | [3]; [7] 7% | [4]; [7] -7% | [4]; [8] 18% | [5]; [7] -5% | [5]; [8] 42% | [5]; at 50.0 µM 40.6% | [6]; [7] 12%

Oc1ccc(Br)cc1C1N(Cc2ccc(N(CCCl)CCCl)cc2Cl)CCCN1Cc1ccc(N(CCCl)CCCl)cc1Cl
active: [1]; [8] 98% | [2]; [8] 99% | [3]; [8] 99% | [4]; [7] 70% | [4]; [8] 98% | [5]; [7] 84% | [5]; [8] 99% | [6]; [7] 98% | [6]; [8] 98%
inactive: [1]; [7] 69% | [1]; at 50.0 µM 10.7% | [2]; [7] 47% | [2]; at 50.0 µM 63% | [3]; [7] 54% | [3]; at 50.0 µM 23.7% | [4]; at 50.0 µM 8.95% | [5]; at 50.0 µM 52% | [6]; at 50.0 µM 46.5%

CC(Cc1ccccc1)N(C)Cc1ccc(-c2ccc(Cl)cc2)o1 (centres undefined)
inactive: [1]; [7] 56% | [2]; [7] 11% | [3]; [7] 49% | [3]; at 50.0 µM 33.9% | [4]; [7] 38% | [5]; [7] 42% | [6]; [7] 41%
active: [1]; [8] 100% | [1]; at 50.0 µM 99% | [2]; [8] 100% | [2]; at 50.0 µM 99.7% | [3]; [8] 100% | [4]; [8] 100% | [4]; at 50.0 µM 99.3% | [5]; [8] 100% | [5]; at 50.0 µM 99.2% | [6]; [8] 100% | [6]; at 50.0 µM 99.5%

Oc1c(Cl)cc(-c2cc(Cl)c(O)c(Cl)c2)cc1Cl
inactive: [4]; [7] 57%
active: [1]; [7] 95% | [1]; [8] 94% | [1]; at 50.0 µM 84.2% | [2]; [7] 96% | [2]; [8] 97% | [2]; at 50.0 µM 89% | [3]; [7] 89% | [3]; [8] 97% | [3]; at 50.0 µM 89.7% | [4]; [8] 98% | [4]; at 50.0 µM 87.6% | [5]; [7] 92% | [5]; [8] 96% | [5]; at 50.0 µM 86.7% | [6]; [7] 99% | [6]; [8] 99% | [6]; at 50.0 µM 84.9%

C[CH2][Sn]([Cl])([Cl])[CH2]C
53.3% (inactive) and 77.2% (active): [2]; at 50.0 µM
70.3% (active) and 68.2% (inactive): [1]; at 50.0 µM
inactive: [1]; [7] 20% and 26% | [2]; [7] 10% and 16% | [3]; [7] 12% and 21% | [3]; [8] 50% and 68% | [3]; at 50.0 µM 55.9% and 44.2% | [4]; [7] 2% and 31% | [4]; [8] 42% and 35% | [4]; at 50.0 µM 53.9% and 48.2% | [5]; [7] 17% and 11% | [5]; [8] 69% and 58% | [5]; at 50.0 µM 48.5% and 41.8% | [6]; [7] 19% and 30% | [6]; at 50.0 µM 33.9% and 23.1%
active: [2]; [8] 75% and 85%
58% (inactive) and 79% (active): [1]; [8]
45% (inactive) and 81% (active): [6]; [8]

Cc1oc2c([N+](=O)[O-])cccc2c1[N+](=O)[O-]
active: [1]; [7] 98% | [1]; [8] 98% | [1]; at 50.0 µM 99.5% | [2]; [7] 99% | [2]; [8] 99% | [2]; at 50.0 µM 99.8% | [3]; [7] 99% | [3]; [8] 98% | [3]; at 50.0 µM 99.6% | [4]; [7] 98% | [4]; [8] 98% | [4]; at 50.0 µM 98.8% | [5]; [7] 99% | [5]; [8] 99% | [6]; [7] 98% | [6]; [8] 98% | [6]; at 50.0 µM 99.7%
inactive: [5]; at 50.0 µM 52.2%

COc1cc(CC(=O)N2CC2)cc(OC)c1OC
inactive: [1]; [7] -6% | [1]; [8] -1% | [1]; at 50.0 µM 7.85% | [2]; [7] 0% | [2]; [8] 8% | [2]; at 50.0 µM -3.1% | [3]; [7] -6% | [3]; [8] 2% | [3]; at 50.0 µM -13.6% | [4]; [7] -7% | [4]; [8] -3% | [4]; at 50.0 µM 39.4% | [5]; [7] -5% | [5]; [8] -1% | [5]; at 50.0 µM 13.9% | [6]; [7] -2% | [6]; [8] -8% | [6]; at 50.0 µM -13.8%

CN(CCC(N)CC(=O)NC1C=CC(n2ccc(N)nc2=O)OC1C(=O)O)C(=N)N (centres undefined)
active: [1]; [8] 95% | [1]; at 50.0 µM 91.8% | [2]; [7] 86% | [2]; [8] 98% | [2]; at 50.0 µM 92.8% and 93.4% | [3]; [8] 90% | [3]; at 50.0 µM 90.9% | [4]; [7] 88% | [4]; [8] 97% | [4]; at 50.0 µM 90% and 90.2% | [5]; [8] 96% | [5]; at 50.0 µM 91% and 92% | [6]; [7] 72% | [6]; [8] 97% | [6]; at 50.0 µM 90.6% and 90.7%
inactive: [1]; [7] 48% | [3]; [7] 42% | [5]; [7] 68%
